# Screening results as filed in PubChem BioAssay.
# Shown are actives, neighbours in structure and some others; about 6.8% of the full set was active somewhere.
# Fluor 339 460: intrinsic fluorescence of library compounds, ex339/em460 – biochemical, MLSMR library, data from DPM-DC assay, artefact control, profiling panel. 5.5% of 65,000 active. compound autofluorescence, ex339/em460 nm, NADH buffer; hits give high values; 1 = no-compound wells, NADH background. AID 709. fluorescence fold increase at 10 µM;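 active means at 10 µM, mean starting fluorescence two-fold or more over control wells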;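 further: signal is the first read of a kinetic run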
# DPM-DC inhibit: inhibitors of Streptococcus pneumoniae diphosphomevalonate decarboxylase; purified DPM-DC, PK/LDH coupled NADH fluorescence; 0.49% of 65,000 active; calls only at 10 µM;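 active means the 320 compounds with the highest percent inhibition in the single-dose primary screen, excluding strongly autofluorescent ones, cut at about 32% in these data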;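 further: kinetic rate of NADH fluorescence loss reporting ADP formed by the decarboxylase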
# Spn PMK inh: blocks S. pneumoniae phosphomevalonate kinase; inhibition, % at 10 µM; purified PMK, PK/LDH-coupled NADH absorbance 340 nm; 0.49% of 65,000 active;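 active means top-ranked compounds by inhibition in the single 10 µM screen, taking a fixed number of the strongest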;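 further: 0% = full reaction with DMSO carrier and 100% = background rate without enzyme reaction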
# MK inhibit: blocks S. pneumoniae mevalonate kinase. 0.48% of 65,000 active. purified MK, PK/LDH-coupled NADH absorbance 340 nm. inhibition, % at 10 µM. AID 555;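 active means ranked among the strongest by inhibition in the single 10 µM screen, a fixed top-ranked set picked for dose follow-up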
# A340 absorber: compounds absorbing at 340 nm; compound absorbance at 340 nm, fold over control; fold change at 10 µM; 65,000 tested, under 10 active;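 active means at 10 µM dose, initial 340 nm absorbance at least 2 fold that of control wells; inactive means change under 2 fold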;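 further: initial absorbance extrapolated from kinetic A340 decline of NADH oxidation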
# NADH enzymes: inhibition of NAD/NADH coupling enzymes, library profiling | coupled PK/LDH NADH assays, four targets | IC50, µM (titrated, usually from 10 µM), inactives show at the highest dose inhibition | 0.02% of 65,000 active;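 active means single-dose screening hits from any of four coupled enzyme assays that gave an IC50 when retested across doses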;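 further: the DPM-DC format reads NADH fluorescence rather than 340 nm absorbance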
# Active calls of the source: *; i = inactive; · = not tested or not shown; + = active, no number.
SMILES,Fluor 339 460,DPM-DC inhibit,Spn PMK inh,MK inhibit,A340 absorber,NADH enzymes
O=P(O)(O)COc1ccccc1P(=O)(c1ccccc1)c1ccccc1,1.1,i,14,6,1,7%
O=S(=O)(NCc1ccc2c(c1)OCO2)c1cccc(S(=O)(=O)N2CCOCC2)c1,1.1,i,8,6,1.1,5%
O=C(c1coc2ccc(O)c(CN3CCOCC3)c12)C1CC1,1.1,i,13,13,1,9%
COc1cccc2[nH]c3c(N4CCCCC4)ncnc3c12,3.7*,·,9,4,1.1,7%
O=C(NCC(c1cccs1)N1CCOCC1)c1cc2ccccc2o1 (stereo not given),1.1,i,0,10,1.1,3%
O=S(=O)(c1ccccc1C(F)(F)F)N1CCOCC1,1.1,i,15,4,0.98,6%
O=C(CNS(=O)(=O)c1ccc(Br)s1)N1CCC(N2CCCCC2)CC1,1.1,i,16,0,1,5%
Cc1nc(N)c(C#N)c(-c2ccccc2)c1C,1.3,i,0,7,1.1,3%
CC1=C(C(=O)Nc2ccccc2C)C(c2cccnc2)n2nc(CCCO)nc2N1 (stereo not given),1.1,i,5,5,1.1,4%
CCCCc1cc(=O)oc2c(CN3CCCC3)c(O)ccc12,2.4*,·,0,4,1.1,2%
O=C(Cn1ncc2c1-c1ccccc1OC2)N1CCN(c2ccccn2)CC1,1.1,i,0,2,0.98,1%
FC(F)(F)c1cccc(CN2CCCCCC2)c1,1.1,i,5,45*,1.1,17%
CCN1CCN(Cc2c(O)ccc3c(=O)c(-c4ccc(OC)c(OC)c4)c(C)oc23)CC1,3.9*,·,6,4,1.1,5%
CCOC(=O)c1c(NC(=O)CSc2nnnn2CC)sc(C)c1C,1.1,i,1,1,1.1,1%
O=C(Nc1ccncc1)c1cc2ccccc2oc1=O,1.1,i,4,9,1.1,4%
CCOC(=O)c1cc2c(=O)n3ccccc3nc2n(C(C)C)c1=NC(=O)c1ccncc1,1.6,+,4,8,1.1,15%
O=c1c2ccccc2ncn1Cc1nc2ccccc2s1,1.1,i,0,7,1.1,2%
CC(=O)Nc1ccc(NS(=O)(=O)Cc2ccccc2)cc1,1.1,i,4,0,1.1,1%
COc1ccc(-c2cc3nc4n(c(=O)c3s2)CCC4)cc1,3*,·,9,6,1,4%
CCn1c(=N)c(C(N)=O)cc2c(=O)n3cccc(C)c3nc21,1.9,·,0,9,1.1,5%
COc1ccccc1-c1nc(C#N)c(N2CCN(C(c3ccccc3)c3ccccc3)CC2)o1,3.9*,·,12,15,1.1,14%
O=C(CSc1ccc2nnc(-c3ccccc3)n2n1)NCC1CCCO1 (stereo not given),2.2*,i,13,5,0.99,10%
CCOC(=O)C1CCN(S(=O)(=O)c2ccc3c4c(cccc24)C(=O)N3)CC1,2.1*,·,8,5,1.1,7%
C=CCc1ccccc1OCC(CN1CCCCC1)OC(C)=O (stereo not given),1.3,i,18,0,0.99,6%
Cc1ccc(CNc2nc3ccccc3n3nnnc23)cc1,2.4*,i,9,0,1.1,10%
SMILES,Fluor 339 460,DPM-DC inhibit,Spn PMK inh,MK inhibit,A340 absorber,NADH enzymes
COc1ccccc1N1CCN(CC(=O)c2ccc3ccn(C(C)=O)c3c2)CC1,1.3,i,0,3,1.1,2%
Cc1cccc(Nc2nc(N)nc(CN3CCN(c4ccc(F)cc4)CC3)n2)c1,1.1,i,7,7,1,5%
CC(C)Cn1c(N)c(C(=O)COC(=O)c2cc(-c3ccco3)nc3ccccc23)c(=O)n(C)c1=O,2.1*,·,0,0,1,1%
CCOC(=O)c1[nH]c2cc3c(cc2c1NC(=O)CN1CCC(C)CC1)OCO3,2.3*,·,0,9,1.1,5%
COc1ccc(-n2c(SCc3nnc(-c4ccccc4)o3)nnc2-c2ccccc2)cc1,1.1,i,26*,2,0.99,9%
CCc1c(C)nc(/N=C(/NC(=O)c2ccccc2)Nc2ccccc2OC)[nH]c1=O,1.1,i,10,10,1.1,9%
COc1cc2[nH]c(=O)n(CCCC(=O)N3CC=C(c4ccccc4)CC3)c(=O)c2cc1OC,1.5,i,0,17,1.1,7%
N=c1c(C(=O)NCc2ccco2)cc2c(=O)n3ccccc3nc2n1Cc1ccccc1,2.4*,i,16,12,1,17%
CCN(CC)CCSc1nc(O)c(C(C)C)c(=O)[nH]1,1.1,i,25*,2,1,11%
Cc1cccc(Nc2ccccc2C(=O)O)c1C,0.96,i,4,4,1,3%
CCC(=O)N1CCN(CCN=Cc2c(O)n(C3CCCCC3)c(=O)n(C3CCCCC3)c2=O)CC1,1.1,i,0,0,1.1,0%
CC(C)(C)NC(=O)c1ccc2c(c1)C(=O)N(C1CCCCC1)C2=O,1.1,i,0,7,1,6%
c1ccc(-c2nc3nonc3c3nc4ccccc4n23)cc1,2.3*,+,4,i,1,9%
O/N=C1\CCC\C1=C/c1ccco1,1.4,+,8,4,1.1,15%
O=C(O)CCNS(=O)(=O)c1ccc(Oc2ccccc2)cc1,1.1,i,0,10,1,3%
COc1ccccc1-c1nnc(Nc2nc3c(OC)cccc3s2)o1,1.6,i,13,0,1.2,9%
c1coc(-c2nnc(-c3cccs3)o2)c1,3.4*,·,24,0,1,6%
COc1ccc(N(CC(=O)N2CCc3ccccc32)S(=O)(=O)c2c(C)n[nH]c2C)cc1,1.2,i,7,6,1,4%
CC1CCN(C(=O)CSc2nc3ccccc3[nH]2)CC1,1,i,32*,1,1.1,3%
N#Cc1cc2ccc(N3CCOCC3)cc2cc1C#N,2.5*,·,4,10,1,3%
OCCNc1ncnc2c1c(-c1ccccc1)c(-c1ccccc1)n2Cc1ccco1,1.4,+,5,0,0.99,6%
OCCN1CCN(c2ncnc3c2sc2nc(N4CCOCC4)c4c(c23)CCC4)CC1,2.1*,·,0,7,1.2,4%
CCc1ccc(S(=O)(=O)NCc2cn3ccsc3n2)s1,1,+,7,10,1,37%
CCOC(=O)c1cc2c(=O)n3ccccc3nc2n(Cc2ccco2)c1=NC(=O)c1cccnc1,2.2*,·,3,3,1,3%
CCC(=O)N(Cc1ccco1)c1nc(-c2cc(OC)ccc2OC)cs1,1,i,5,5,1,4%
